# Legend:
# Assay in all cases: DAPPL (digital affinity profiling via proximity ligation, sequencing); 10 mM Tris-HCl pH 7.5, 50 mM NaCl, 1 mM DTT, 4% glycerol, room temperature, 30 min; GST-TFs on glutathione beads, 16-mer random dsDNA library, 0.1% formaldehyde crosslink after washing; high values mean tight binding
# [1] = target: T1, FEV (Homo sapiens, UniProt Q99581 1-238); settings: protein: recombinant; tags: N-terminal GST; dsDNA, one strand shown
# T1 sequence: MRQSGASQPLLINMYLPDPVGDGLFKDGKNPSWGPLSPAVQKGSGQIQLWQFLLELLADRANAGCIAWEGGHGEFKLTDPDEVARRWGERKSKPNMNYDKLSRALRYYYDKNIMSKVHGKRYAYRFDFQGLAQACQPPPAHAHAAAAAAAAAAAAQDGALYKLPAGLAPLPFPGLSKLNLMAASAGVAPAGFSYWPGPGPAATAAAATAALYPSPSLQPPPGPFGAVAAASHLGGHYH
# Summary of the method: (§1)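 After expression in yeast as GST fusions, human transcription factors were bound to glutathione beads, DNA-barcoded and mixed with a tag-only sample. The pools were incubated with 200 nmole of a 16-mer random double-stranded DNA library in Tris/NaCl/DTT/glycerol buffer (30 min, room temperature), washed and crosslinked with 0.1% formaldehyde. Proximity ligation with BsaI/T4 ligase ran for 1 h at 37 °C, before PCR amplification and sequencing on an Illumina NextSeq500. Binding signal is a hexamer's read frequency for a factor divided by its frequency for the tag-only sample.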
# [2] = target: ETV5 (Homo sapiens, UniProt P41161 1-510); settings: protein: recombinant; tags: N-terminal GST; dsDNA, one strand shown
# Summary of the method: as §1
# [3] = target: HSF1 (Homo sapiens, UniProt Q00613 1-529); settings: protein: recombinant; tags: N-terminal GST; chain copies: 3; dsDNA, one strand shown
# Summary of the method: as §1
# [4] = target: T2, SPIC (Homo sapiens, UniProt Q8N5J4 1-248); settings: protein: recombinant; tags: N-terminal GST; dsDNA, one strand shown
# T2 sequence: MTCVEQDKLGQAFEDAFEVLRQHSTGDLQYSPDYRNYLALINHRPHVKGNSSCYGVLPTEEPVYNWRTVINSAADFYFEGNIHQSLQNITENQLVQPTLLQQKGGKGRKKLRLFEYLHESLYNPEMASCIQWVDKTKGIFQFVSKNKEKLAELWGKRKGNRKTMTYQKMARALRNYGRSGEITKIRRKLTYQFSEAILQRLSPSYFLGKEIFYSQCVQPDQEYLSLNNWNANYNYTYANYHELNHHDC
# Summary of the method: as §1
# [5] = target: ELF4 (Homo sapiens, UniProt Q99607 1-663); settings: protein: recombinant; tags: N-terminal GST; dsDNA, one strand shown
# Summary of the method: as §1
# [6] = target: T3, ELK4 (Homo sapiens, UniProt P28324-2 1-405); settings: protein: recombinant; tags: N-terminal GST; dsDNA, one strand shown
# T3 sequence: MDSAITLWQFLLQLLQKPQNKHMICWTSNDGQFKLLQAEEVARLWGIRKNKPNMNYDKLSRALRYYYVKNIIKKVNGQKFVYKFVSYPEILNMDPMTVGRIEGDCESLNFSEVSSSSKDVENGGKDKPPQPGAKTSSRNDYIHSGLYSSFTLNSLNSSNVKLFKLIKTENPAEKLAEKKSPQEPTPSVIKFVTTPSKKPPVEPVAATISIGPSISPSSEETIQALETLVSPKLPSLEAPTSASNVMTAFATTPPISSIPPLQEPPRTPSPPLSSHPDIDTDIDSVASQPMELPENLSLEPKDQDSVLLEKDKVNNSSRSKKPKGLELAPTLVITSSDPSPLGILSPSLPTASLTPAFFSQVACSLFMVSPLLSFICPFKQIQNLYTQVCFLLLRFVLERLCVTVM
# Summary of the method: as §1
# [7] = target: T4, ETV2 (Homo sapiens, UniProt O00321 1-342); settings: protein: recombinant; tags: N-terminal GST; dsDNA, one strand shown
# T4 sequence: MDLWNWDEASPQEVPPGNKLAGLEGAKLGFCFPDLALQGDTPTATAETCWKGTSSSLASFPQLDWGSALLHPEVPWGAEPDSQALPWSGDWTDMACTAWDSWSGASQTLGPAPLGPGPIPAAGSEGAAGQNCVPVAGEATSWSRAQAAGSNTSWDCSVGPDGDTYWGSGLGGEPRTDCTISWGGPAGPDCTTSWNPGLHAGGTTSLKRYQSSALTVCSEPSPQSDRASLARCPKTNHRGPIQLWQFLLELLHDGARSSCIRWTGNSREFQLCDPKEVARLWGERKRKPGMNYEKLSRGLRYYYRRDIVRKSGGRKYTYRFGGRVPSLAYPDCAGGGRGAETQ
# Summary of the method: as §1
# [8] = target: T5, ELF3 (Homo sapiens, UniProt P78545 1-371); settings: protein: recombinant; tags: N-terminal GST; dsDNA, one strand shown
# T5 sequence: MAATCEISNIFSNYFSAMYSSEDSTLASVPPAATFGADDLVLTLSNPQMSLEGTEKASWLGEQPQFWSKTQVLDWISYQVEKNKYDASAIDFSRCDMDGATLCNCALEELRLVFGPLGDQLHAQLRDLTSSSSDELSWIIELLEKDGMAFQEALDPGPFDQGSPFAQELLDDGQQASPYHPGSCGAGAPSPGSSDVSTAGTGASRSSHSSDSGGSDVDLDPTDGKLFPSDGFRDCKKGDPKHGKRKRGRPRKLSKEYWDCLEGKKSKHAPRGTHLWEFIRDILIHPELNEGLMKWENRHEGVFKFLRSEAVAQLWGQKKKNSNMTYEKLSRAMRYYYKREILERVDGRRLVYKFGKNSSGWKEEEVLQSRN
# Summary of the method: as §1
# [9] = target: CRX (Homo sapiens, UniProt O43186 1-299); settings: protein: recombinant; tags: N-terminal GST; dsDNA, one strand shown
# Summary of the method: as §1
# [10] = target: ETV1 (Homo sapiens, UniProt P50549 1-477); settings: protein: recombinant; tags: N-terminal GST; dsDNA, one strand shown
# Summary of the method: as §1
# [11] = target: T6, ERF (Homo sapiens, UniProt P50548 1-548); settings: protein: recombinant; tags: N-terminal GST; dsDNA, one strand shown
# T6 sequence: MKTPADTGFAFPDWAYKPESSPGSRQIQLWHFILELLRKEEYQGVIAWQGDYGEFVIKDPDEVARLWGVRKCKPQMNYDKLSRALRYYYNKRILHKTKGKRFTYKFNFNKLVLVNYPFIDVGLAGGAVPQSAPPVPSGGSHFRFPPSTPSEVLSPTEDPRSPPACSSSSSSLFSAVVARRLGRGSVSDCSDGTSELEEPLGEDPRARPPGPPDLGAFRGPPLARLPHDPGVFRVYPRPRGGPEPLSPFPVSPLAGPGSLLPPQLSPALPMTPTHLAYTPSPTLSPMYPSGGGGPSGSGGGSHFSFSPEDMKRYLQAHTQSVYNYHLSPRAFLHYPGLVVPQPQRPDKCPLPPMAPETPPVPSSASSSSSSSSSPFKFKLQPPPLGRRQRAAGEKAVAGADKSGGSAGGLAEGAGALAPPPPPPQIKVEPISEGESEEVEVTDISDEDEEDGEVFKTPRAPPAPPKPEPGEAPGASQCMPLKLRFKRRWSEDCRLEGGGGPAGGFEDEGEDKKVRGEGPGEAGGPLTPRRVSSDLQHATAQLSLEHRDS
# Summary of the method: as §1
# [12] = target: T7, ETV3L (Homo sapiens, UniProt Q6ZN32 1-361); settings: protein: recombinant; tags: N-terminal GST; dsDNA, one strand shown
# T7 sequence: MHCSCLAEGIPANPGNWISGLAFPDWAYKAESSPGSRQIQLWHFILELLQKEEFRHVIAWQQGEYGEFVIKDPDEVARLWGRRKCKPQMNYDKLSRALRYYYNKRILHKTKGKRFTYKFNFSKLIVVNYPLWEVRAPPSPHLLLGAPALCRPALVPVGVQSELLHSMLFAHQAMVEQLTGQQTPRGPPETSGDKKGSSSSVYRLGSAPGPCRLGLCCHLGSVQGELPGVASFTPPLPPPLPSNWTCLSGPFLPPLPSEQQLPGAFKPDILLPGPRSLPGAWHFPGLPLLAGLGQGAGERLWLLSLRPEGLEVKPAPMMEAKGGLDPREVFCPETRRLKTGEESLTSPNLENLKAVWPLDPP
# Summary of the method: as §1
# [13] = target: T8, ETS2 (Homo sapiens, UniProt P15036 1-469); settings: protein: recombinant; tags: N-terminal GST; dsDNA, one strand shown
# T8 sequence: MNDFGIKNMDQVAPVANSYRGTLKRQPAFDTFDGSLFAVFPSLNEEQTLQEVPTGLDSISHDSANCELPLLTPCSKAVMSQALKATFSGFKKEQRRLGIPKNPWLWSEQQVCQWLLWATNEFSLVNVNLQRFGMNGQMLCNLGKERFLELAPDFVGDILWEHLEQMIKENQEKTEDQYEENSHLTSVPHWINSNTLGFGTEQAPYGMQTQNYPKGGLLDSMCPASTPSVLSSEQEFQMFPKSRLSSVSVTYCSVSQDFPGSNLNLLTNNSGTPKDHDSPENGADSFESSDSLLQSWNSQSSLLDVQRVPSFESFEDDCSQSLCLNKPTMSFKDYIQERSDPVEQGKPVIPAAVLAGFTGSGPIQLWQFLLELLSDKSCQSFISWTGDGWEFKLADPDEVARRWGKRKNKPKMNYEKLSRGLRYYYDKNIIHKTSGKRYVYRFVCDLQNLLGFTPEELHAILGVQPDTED
# Summary of the method: as §1
# [14] = target: T9, SPDEF (Homo sapiens, UniProt O95238 1-335); settings: protein: recombinant; tags: N-terminal GST; dsDNA, one strand shown
# T9 sequence: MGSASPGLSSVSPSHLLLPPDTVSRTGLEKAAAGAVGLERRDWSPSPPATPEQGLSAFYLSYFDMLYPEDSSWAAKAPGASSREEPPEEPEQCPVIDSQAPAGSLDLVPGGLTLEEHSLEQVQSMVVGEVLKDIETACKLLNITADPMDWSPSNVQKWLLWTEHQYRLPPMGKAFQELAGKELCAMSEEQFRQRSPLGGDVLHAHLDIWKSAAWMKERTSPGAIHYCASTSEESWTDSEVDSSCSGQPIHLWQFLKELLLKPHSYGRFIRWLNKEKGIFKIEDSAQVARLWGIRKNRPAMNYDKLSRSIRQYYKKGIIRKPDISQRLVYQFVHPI
# Summary of the method: as §1
# [15] = target: T10, ETV7 (Homo sapiens, UniProt Q9Y603 1-341); settings: protein: recombinant; tags: N-terminal GST; dsDNA, one strand shown
# T10 sequence: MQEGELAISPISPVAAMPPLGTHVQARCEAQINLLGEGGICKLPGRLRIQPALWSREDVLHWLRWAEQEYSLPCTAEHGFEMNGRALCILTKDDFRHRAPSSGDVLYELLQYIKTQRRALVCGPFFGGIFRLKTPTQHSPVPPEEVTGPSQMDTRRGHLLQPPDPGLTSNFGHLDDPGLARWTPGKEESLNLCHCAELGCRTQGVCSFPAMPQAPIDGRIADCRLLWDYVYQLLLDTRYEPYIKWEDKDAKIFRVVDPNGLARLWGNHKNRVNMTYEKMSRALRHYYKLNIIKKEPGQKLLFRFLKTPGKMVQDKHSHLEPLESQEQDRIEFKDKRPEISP
# Summary of the method: as §1
# [16] = target: T11, ELF5 (Homo sapiens, UniProt Q9UKW6-2 1-255); settings: protein: recombinant; tags: N-terminal GST; dsDNA, one strand shown
# T11 sequence: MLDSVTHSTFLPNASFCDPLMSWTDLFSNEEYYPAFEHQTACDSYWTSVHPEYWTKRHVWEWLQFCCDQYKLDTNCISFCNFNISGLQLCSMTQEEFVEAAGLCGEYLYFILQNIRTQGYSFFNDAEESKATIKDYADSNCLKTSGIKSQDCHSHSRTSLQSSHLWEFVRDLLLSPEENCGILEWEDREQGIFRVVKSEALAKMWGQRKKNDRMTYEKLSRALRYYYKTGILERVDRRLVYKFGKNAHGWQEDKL
# Summary of the method: as §1
# [17] = target: T12, ETV3 (Homo sapiens, UniProt P41162-2 1-143); settings: protein: recombinant; tags: N-terminal GST; dsDNA, one strand shown
# T12 sequence: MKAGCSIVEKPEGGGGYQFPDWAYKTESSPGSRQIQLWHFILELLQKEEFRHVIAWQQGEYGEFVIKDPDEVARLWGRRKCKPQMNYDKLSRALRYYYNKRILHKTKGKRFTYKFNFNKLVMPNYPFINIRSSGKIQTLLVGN
# Summary of the method: as §1
# [18] = target: ETV6 (Homo sapiens, UniProt P41212 1-452); settings: protein: recombinant; tags: N-terminal GST; dsDNA, one strand shown
# Summary of the method: as §1
# Sequence of HSF1 (Q00613 whole entry): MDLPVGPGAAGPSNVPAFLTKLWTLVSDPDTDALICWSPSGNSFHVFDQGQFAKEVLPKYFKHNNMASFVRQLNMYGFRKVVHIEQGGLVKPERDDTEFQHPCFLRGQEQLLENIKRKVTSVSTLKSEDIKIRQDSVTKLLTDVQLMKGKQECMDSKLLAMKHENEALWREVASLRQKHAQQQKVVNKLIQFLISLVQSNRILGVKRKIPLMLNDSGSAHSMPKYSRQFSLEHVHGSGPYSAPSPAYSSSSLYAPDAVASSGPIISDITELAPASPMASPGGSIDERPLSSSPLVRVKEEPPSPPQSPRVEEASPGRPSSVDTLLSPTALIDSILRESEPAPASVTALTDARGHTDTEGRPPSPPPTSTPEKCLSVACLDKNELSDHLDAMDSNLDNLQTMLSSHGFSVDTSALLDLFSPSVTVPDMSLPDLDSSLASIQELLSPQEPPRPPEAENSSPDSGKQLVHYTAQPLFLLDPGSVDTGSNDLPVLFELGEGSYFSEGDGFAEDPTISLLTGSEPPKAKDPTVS
# Sequence of ETV6 (P41212 whole entry): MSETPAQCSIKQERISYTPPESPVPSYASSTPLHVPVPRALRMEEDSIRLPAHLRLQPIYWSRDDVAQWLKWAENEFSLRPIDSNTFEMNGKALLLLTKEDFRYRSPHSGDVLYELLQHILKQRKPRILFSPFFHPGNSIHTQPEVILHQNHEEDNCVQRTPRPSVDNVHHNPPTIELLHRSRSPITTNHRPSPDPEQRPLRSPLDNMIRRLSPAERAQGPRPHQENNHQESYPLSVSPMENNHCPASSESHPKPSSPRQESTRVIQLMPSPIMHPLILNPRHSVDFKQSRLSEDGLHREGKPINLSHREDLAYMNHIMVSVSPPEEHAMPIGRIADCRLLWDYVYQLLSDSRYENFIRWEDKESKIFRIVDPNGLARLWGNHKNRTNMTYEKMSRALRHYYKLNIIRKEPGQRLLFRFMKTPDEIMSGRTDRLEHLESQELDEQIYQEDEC
# Sequence of ELF4 (Q99607 whole entry): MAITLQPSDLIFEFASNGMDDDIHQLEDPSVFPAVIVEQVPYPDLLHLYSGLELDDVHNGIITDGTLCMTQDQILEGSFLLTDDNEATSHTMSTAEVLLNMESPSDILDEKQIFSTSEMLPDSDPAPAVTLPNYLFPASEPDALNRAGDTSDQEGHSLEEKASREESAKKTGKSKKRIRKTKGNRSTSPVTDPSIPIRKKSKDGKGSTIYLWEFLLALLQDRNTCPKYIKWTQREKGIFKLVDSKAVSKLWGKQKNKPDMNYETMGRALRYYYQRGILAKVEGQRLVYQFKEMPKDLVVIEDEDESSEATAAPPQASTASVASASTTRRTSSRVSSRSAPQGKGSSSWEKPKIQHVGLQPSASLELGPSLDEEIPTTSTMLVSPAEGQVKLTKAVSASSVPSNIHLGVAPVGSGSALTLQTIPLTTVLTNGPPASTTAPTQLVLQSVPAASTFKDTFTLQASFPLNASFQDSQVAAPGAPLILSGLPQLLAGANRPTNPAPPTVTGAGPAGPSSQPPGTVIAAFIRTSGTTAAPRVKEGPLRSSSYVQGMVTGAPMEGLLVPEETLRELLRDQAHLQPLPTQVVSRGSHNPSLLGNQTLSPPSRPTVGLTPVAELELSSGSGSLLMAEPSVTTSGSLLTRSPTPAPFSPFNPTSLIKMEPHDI
# Sequence of ETV5 (P41161 whole entry): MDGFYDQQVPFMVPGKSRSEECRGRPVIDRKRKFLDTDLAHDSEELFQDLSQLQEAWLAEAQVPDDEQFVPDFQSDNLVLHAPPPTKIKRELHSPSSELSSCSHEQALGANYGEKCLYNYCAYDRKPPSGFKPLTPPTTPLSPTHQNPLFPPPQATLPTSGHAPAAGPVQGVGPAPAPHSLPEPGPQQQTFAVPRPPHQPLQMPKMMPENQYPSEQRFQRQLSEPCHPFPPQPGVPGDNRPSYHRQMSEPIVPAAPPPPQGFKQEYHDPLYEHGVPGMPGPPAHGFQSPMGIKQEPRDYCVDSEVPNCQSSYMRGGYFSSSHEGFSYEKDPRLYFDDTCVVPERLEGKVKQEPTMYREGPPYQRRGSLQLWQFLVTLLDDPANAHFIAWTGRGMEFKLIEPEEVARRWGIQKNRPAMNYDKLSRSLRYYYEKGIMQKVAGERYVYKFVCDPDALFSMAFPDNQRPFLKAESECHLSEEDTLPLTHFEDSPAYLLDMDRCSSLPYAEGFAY
# Sequence of CRX (O43186 whole entry): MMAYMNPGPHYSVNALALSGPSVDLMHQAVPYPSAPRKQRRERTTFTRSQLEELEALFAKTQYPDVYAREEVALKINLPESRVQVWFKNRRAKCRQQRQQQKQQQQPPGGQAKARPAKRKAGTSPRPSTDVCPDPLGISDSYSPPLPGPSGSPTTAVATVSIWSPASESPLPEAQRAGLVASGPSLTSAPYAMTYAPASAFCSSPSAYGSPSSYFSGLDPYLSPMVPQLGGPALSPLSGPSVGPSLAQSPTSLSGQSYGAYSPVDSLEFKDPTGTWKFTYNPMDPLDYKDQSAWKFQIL
# Sequence of ETV1 (P50549 whole entry): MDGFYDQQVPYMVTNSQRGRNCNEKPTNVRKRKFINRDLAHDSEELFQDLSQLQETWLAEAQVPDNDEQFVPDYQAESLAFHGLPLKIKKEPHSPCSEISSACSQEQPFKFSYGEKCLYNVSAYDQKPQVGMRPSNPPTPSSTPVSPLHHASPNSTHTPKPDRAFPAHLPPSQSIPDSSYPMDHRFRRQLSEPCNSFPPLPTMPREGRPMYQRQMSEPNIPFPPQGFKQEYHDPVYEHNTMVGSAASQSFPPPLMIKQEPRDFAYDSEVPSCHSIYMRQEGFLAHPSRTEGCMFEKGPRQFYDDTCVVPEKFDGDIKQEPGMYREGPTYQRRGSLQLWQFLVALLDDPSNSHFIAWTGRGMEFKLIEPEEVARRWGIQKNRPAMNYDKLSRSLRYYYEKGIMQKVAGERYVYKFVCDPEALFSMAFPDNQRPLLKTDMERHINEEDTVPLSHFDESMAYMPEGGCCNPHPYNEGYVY
sequence,measurement,setting,value
CCAAAA,binding signal,[1],"1.2 fold enrichment (6-mer frequency, TF over GST control)"
same,binding signal,[2],"1.19 fold enrichment (6-mer frequency, TF over GST control)"
same,binding signal,[3],"1.17 fold enrichment (6-mer frequency, TF over GST control)"
same,binding signal,[4],"1.05 fold enrichment (6-mer frequency, TF over GST control)"
same,binding signal,[5],"1.19 fold enrichment (6-mer frequency, TF over GST control)"
same,binding signal,[6],"1.05 fold enrichment (6-mer frequency, TF over GST control)"
same,binding signal,[7],"1.28 fold enrichment (6-mer frequency, TF over GST control)"
same,binding signal,[8],"1.03 fold enrichment (6-mer frequency, TF over GST control)"
same,binding signal,[9],"1.06 fold enrichment (6-mer frequency, TF over GST control)"
same,binding signal,[10],"1.18 fold enrichment (6-mer frequency, TF over GST control)"
same,binding signal,[11],"1.16 fold enrichment (6-mer frequency, TF over GST control)"
same,binding signal,[12],"1.1 fold enrichment (6-mer frequency, TF over GST control)"
same,binding signal,[13],"1.11 fold enrichment (6-mer frequency, TF over GST control)"
same,binding signal,[14],"1.11 fold enrichment (6-mer frequency, TF over GST control)"
same,binding signal,[15],"1.11 fold enrichment (6-mer frequency, TF over GST control)"
same,binding signal,[16],"1.11 fold enrichment (6-mer frequency, TF over GST control)"
same,binding signal,[17],"1.15 fold enrichment (6-mer frequency, TF over GST control)"
same,binding signal,[18],"1.2 fold enrichment (6-mer frequency, TF over GST control)"
